In all, about 140,000 sequences were measured (“enrichment ratio after two sorts for PhoP signalling”: median about 0, highest 2% from about 11 on). Shown is part of a subset that was picked to be rich in the highest values.
B1: PhoQ; a variant is named by its letters at X, in order, P23837 (parent)
chain: MKKLLRLFFPLSLRVRFLLATAAVVLVLSLAYGMVALIGYSVSFDKTTFRLLRGESNLFYTLAKWENNKLHVELPENIDKQSPTMTLIYDENGQLLWAQRDVPWLMKMIQPDWLKSNGFHEIEADVNDTSLLLSGDHSIQQQLQEVREDDDDAEMTHSVAVNVYPATSRMPKLTIVVVDTIPVELKSSYMVWSWFIYVLSANLLLVIPLLWVAAWWSLRPIEALAKEVRELEEHNRELLNPATTRELTSLVRNLNRLLKSERERYDKYRTTLTDLTHSLKTPLXXLQXXLRSLRSEKMSVSDAEPVMLEQISRISQQIGYYLHRASMRGGTLLSRELHPVAPLLDNLTSALNKVYQRKGVNISLDISPEISFVGEQNDFVEVMGNVLDNACKYCLEFVEISARQTDEHLYIVVEDDGPGIPLSKREVIFDRGQRVDTLRPGQGVGLAVAREITEQYEGKIVAGESMLGGARMEVIFGRQHSAPKDE

Variants of: B1
Experiment: enrichment ratio after two sorts for PhoP signalling (ratio (wild type AVST 3.29)); higher = more functional
Details: with PhoP (E. coli)

Variant	enrichment ratio
LKTQ	≤ 0.25
HHMC	≤ 0.25
FFEW	≤ 0.25
SADI	≤ 0.25
SNGG	7.77
TNLA	8.08
RGND	≤ 0.25
AQNG	28.2
PGNG	≤ 0.25
NQNG	≤ 0.25
IQNG	≤ 0.25
TGNG	23.3
NGNG	≤ 0.25
VKSA	≤ 0.25
NIRT	≤ 0.25
AVYH	0.253
INLE	≤ 0.25
GMTL	15.2
TTTL	13.4
CTTL	≤ 0.25
SRTL	0.897
SITL	18.5
DITL	≤ 0.25
LTTL	≤ 0.25
SFTL	1.44
SSTL	14

Variant	enrichment ratio
GVTL	8.09
KYTL	≤ 0.25
FVTL	1.5
MWFH	≤ 0.25
PGWI	≤ 0.25
ESFA	≤ 0.25
HNYP	≤ 0.25
MKHE	≤ 0.25
GLGE	≤ 0.25
GQQP	≤ 0.25
FLMS	≤ 0.25
ANVH	≤ 0.25
SNTL	14.6
FQTL	1.49
GTTL	11.7
TWTL	≤ 0.25
WNTL	≤ 0.25
MNTL	3.28
SQTL	12.3
TNTL	14
IQTL	≤ 0.25
FTTL	3.67
GNTL	6.85
QCRR	≤ 0.25
NVGP	≤ 0.25
SGTL	7.51

Variant	enrichment ratio
WPCQ	≤ 0.25
HKKN	≤ 0.25
PVRE	≤ 0.25
NYRG	≤ 0.25
SCTL	14.2
WLTL	0.379
SVTL	12.2
TCTL	20.7
VCTL	6.03
SLTL	15.2
SVWL	≤ 0.25
FCTL	≤ 0.25
KFTL	≤ 0.25
KCTL	≤ 0.25
PLTL	≤ 0.25
EAPT	≤ 0.25
TVGM	10.4
MWTK	≤ 0.25
AEKL	≤ 0.25
ARYC	≤ 0.25
ESWQ	≤ 0.25
HSSR	≤ 0.25
LRFQ	≤ 0.25
NETL	≤ 0.25
ITTL	0.464
FLTL	0.273

Variant	enrichment ratio
SETL	14.8
STTL	16.6
YTTL	3.18
TLTL	14.1
QETL	≤ 0.25
VLTL	3.19
MHRQ	≤ 0.25
GSPC	≤ 0.25
QHLF	≤ 0.25
RLFC	≤ 0.25
NYDD	≤ 0.25
RDCN	≤ 0.25
EACS	≤ 0.25
MLAN	≤ 0.25
NCYQ	≤ 0.25
MEYQ	≤ 0.25
MLYQ	18.8
MCYQ	17.2
MLYD	≤ 0.25
KCYQ	≤ 0.25
MADQ	≤ 0.25
VHFE	≤ 0.25
ESLL	0.525
ELNQ	≤ 0.25
GIML	8.24
YNNL	≤ 0.25

Variant	enrichment ratio
MNMI	4
TNML	1.41
GGML	15.7
MNML	24.9
YNSK	≤ 0.25
GNML	12.2
GQML	7.95
VGML	8.33
YNML	13.9
LNML	2.48
SKFF	≤ 0.25
ALTN	7.81
SRAG	≤ 0.25
IRNN	≤ 0.25
KMTD	≤ 0.25
DIIE	≤ 0.25
HEPC	≤ 0.25
YNTI	≤ 0.25
GRQY	≤ 0.25
HFML	≤ 0.25
VNML	14.6
HIML	≤ 0.25
VNSK	≤ 0.25
TGML	12.2
MVCL	4.31
HGML	21.6

Variant	enrichment ratio
NGML	≤ 0.25
RGML	≤ 0.25
MVML	11.9
MVPL	≤ 0.25
VNNL	≤ 0.25
YQHI	≤ 0.25
FWLA	≤ 0.25
TCLH	1.39
SHYK	≤ 0.25
DMSQ	≤ 0.25
IDIQ	≤ 0.25
RRTP	≤ 0.25
MAIN	≤ 0.25
GTWQ	≤ 0.25
EFQI	≤ 0.25
GYML	≤ 0.25
GTML	12.6
FGDL	≤ 0.25
GCML	3.33
QGML	6.23
PWML	≤ 0.25
GVML	13.4
FGML	22.9
PVML	≤ 0.25
